Experimental findings from PubChem BioAssay are described below.

The source made the active and inactive calls.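 How the source made its calls: active means compounds killing one labelled cell type while sparing the other, by normalised counts and ratio limits, not self-fluorescent; inactive means the rest.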

A short description of the experiment: EMT-state selective cytotoxicity in co-culture – imaging, PC-3E GFP, TEM4-18 mCherry, primary screen (AID 1345086).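 On all read-outs here: cells exposed to compound for 72 h before imaging.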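 On red/green cell ratio (normalised): normalised mesenchymal count divided by normalised epithelial count so high means epithelial killing.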 The settings on record: PC-3E GFP / TEM4-18 mCherry co-culture, imaging cell counts, at 1 µM; for red/green cell ratio (normalised): actives lie on both sides, counts scaled to control wells, 1 = unselective.
[1] abbreviates: measured here: epithelial PC-3E GFP cell survival.
[2] abbreviates: measured here: mesenchymal TEM4-18 mCherry cell survival.

Take `Nc1nc(Cl)nc2c1ncn2C1O[C@H](CO)[C@@H](O)[C@@H]1F` (stereo not given in full): the red/green cell ratio (normalised) was 1.78 (inactive). Moreover, the normalised cell number under setting [1] amounted to 0.22. This compound had a normalised cell number under setting [2] of 0.39.
Taken in the same sequence, the figures for `O=C(/C=C/c1ccccc1)O[C@H]1C[C@@H](O)[C@]2(O)C=CO[C@@H](O[C@@H]3O[C@H](CO)[C@@H](O)[C@H](O)[C@H]3O)C12` (stereo not given in full) were 1.09 (inactive), 0.87 and 0.95.
As for `CC1=CC2C(C(C)C)CCC(C)(O)C2CC1` (stereo not given), the red/green cell ratio (normalised) is 1.01 (inactive). Under setting [1], the normalised cell number came to 1.1. The normalised cell number under setting [2] was 1.11.
Turning to `CC(=O)[C@H]1CCC2C3C=CC4=CC(=O)CC[C@@]4(C)C3CC[C@@]21C` (stereo not given in full), the red/green cell ratio (normalised) was 0.68 (inactive). The compound further gave a normalised cell number under setting [1] of 1.28. The normalised cell number under setting [2] stood at 0.87.
For `CC(=O)OC1CCC2(C)C3CC(=O)C4(C)C(CC5OC6(CCC(C)CO6)[C@@H](C)C54)C3CC[C@H]2C1` (stereo not given in full), in that order: 0.89 (inactive), 1.05 and 0.93.
With `C=C(C)[C@@H]1CC[C@]2(C)CC[C@]3(C)[C@@H](CCC4[C@@]5(C)CC[C@H](O)C(C)(C)C5CC[C@]43C)C12` (stereo not given in full), the red/green cell ratio (normalised) was 1.12 (inactive). The compound also showed a normalised cell number under setting [1] of 0.95. The same compound came in with a normalised cell number under setting [2] of 1.07.
Turning to `NCC1O[C@@H](OC2C(N)C[C@@H](N)C(OC3OC(CO)[C@@H](O)C(N)[C@H]3O)[C@H]2O)C(O)[C@@H](O)C1O` (stereo not given in full), the red/green cell ratio (normalised) was 1.1 (inactive). Also, under setting [1], the normalised cell number was 1.02. This compound also came in with a normalised cell number under setting [2] of 1.13.
For `NC(CSSCC(N)C(=O)O)C(=O)O` (stereo not given), the red/green cell ratio (normalised) was 0.92 (inactive). Also, under setting [1], the normalised cell number was 1.24. Moreover, the normalised cell number under setting [2] was determined as 1.15.
For `O=C1N=NC(=O)N1c1ccccc1`, in that order: 0.86 (inactive), 1.19 and 1.03.
With `COc1cc(O)c2c(c1)[C@@H](O)[C@@]13CO[C@@H](O)[C@@]1(O3)C2=O`, the red/green cell ratio (normalised) was 1.09 (inactive). Under setting [1], this compound displayed a normalised cell number of 1.01. The same compound showed a normalised cell number under setting [2] of 1.1.
Regarding `CC(=O)OCC1O[C@H](Sc2ccc(C)cc2)[C@@H]2[C@@H](OC(=O)N2Cc2ccccc2)C1OC(C)=O` (stereo not given in full), the red/green cell ratio (normalised) is 0.83 (inactive). The compound also showed a normalised cell number under setting [1] of 1.3. Under setting [2], this compound had a normalised cell number of 1.08.
For `C[C@]12CCC3c4ccc(OC(=O)c5ccccc5)cc4CCC3C1CC[C@@H]2O` (stereo not given in full), in that order: 1.1 (inactive), 1 and 1.1.
On to `COc1c(N2CC[C@@H](CN)C2)c(F)cc2c(=S)c(C(=O)O)cn(C3CC3)c12`, for which the red/green cell ratio (normalised) is 1.12 (inactive). The normalised cell number under setting [1] is 1.08. Also, under setting [2], the normalised cell number is 1.2.
For the compound `CCC(CCC(C)[C@H]1CCC2C3CC=C4C[C@@H](O)CC[C@]4(C)C3CC[C@@]21C)C(C)C` (stereo not given in full), the red/green cell ratio (normalised) was 1.04 (inactive). Under setting [1], this compound showed a normalised cell number of 1.04. Moreover, the normalised cell number under setting [2] came to 1.08.
On to `C=C/C(C)=C\CC1[C@](C)(O)CC[C@H]2C(C)(C)CCC[C@]12C` (stereo not given in full), for which the red/green cell ratio (normalised) was 1.09 (inactive). The normalised cell number under setting [1] turned out to be 1.11. Under setting [2], this compound showed a normalised cell number of 1.2.
For `COC(=O)CCC(C)C1CCC2C3CC[C@@H]4C[C@H](O)CC[C@]4(C)C3C[C@H](O)[C@]12C` (stereo not given in full), in that order: 0.9 (inactive), 1.05 and 0.94.
As to `O[C@@H]1[C@H](O)CO[C@H]1O`, the red/green cell ratio (normalised) was 0.77 (inactive). Besides, the normalised cell number under setting [1] worked out at 1.11. The compound further gave a normalised cell number under setting [2] of 0.86.
Consider `O=c1c(O)c(-c2ccc(O)c(O)c2)oc2c(O[C@@H]3O[C@H](CO)[C@H](O)[C@@H](O)[C@H]3O)c(O)cc(O)c12`, for which the red/green cell ratio (normalised) was 0.95 (inactive). Under setting [1], this compound had a normalised cell number of 1.06. For the same compound, the normalised cell number under setting [2] was found to be 1.01.
With `CO[C@H]1CC(O[C@@H]2/C(C)=C/C[C@@H]3C[C@@H](C[C@]4(CC[C@H](C)[C@@H](C5CCCCC5)O4)O3)OC(=O)[C@@H]3C=C(C)/C(=N/O)C4OC/C(=C\C=C\[C@@H]2C)[C@]43O)O[C@@H](C)C1O` (stereo not given in full), the red/green cell ratio (normalised) was 1.11 (inactive). Under setting [1], this compound showed a normalised cell number of 1.23. For the same compound, under setting [2], the normalised cell number stood at 1.36.
Taken in the same sequence, the figures for `COc1cc(OC)c2c(c1C)C(C)(O)COC2=O` (stereo not given) were 0.9 (inactive), 1.14 and 1.02.
For `CC[C@H](CCC(C)[C@H]1CCC2C3CCC4C[C@@H](O)CC[C@]4(C)C3CC[C@@]21C)C(C)C` (stereo not given in full), the red/green cell ratio (normalised) is 1.11 (inactive). In addition, the normalised cell number under setting [1] is 0.91. The same compound displayed a normalised cell number under setting [2] of 1.01.
As for `Nc1ncnc2c1ncn2C1C[C@H](O)[C@@H](CO)O1` (stereo not given in full), the red/green cell ratio (normalised) is 0.92 (inactive). The same compound had a normalised cell number under setting [1] of 0.99. The same compound came in with a normalised cell number under setting [2] of 0.91.
In the case of `COc1cc(N)cc(OC)c1`, the red/green cell ratio (normalised) is 0.94 (inactive). The compound further gave a normalised cell number under setting [1] of 0.97. The normalised cell number under setting [2] turned out to be 0.91.
`Clc1ccc(Br)cc1/C=C/C1CCCNC1` (stereo not given): the red/green cell ratio (normalised) is 0.95 (inactive). Under setting [1], this compound yielded a normalised cell number of 1.16. This compound had a normalised cell number under setting [2] of 1.1.
For `CC1=CO[C@]2(C1=O)[C@H]1C(=O)O[C@]3(C[C@@H]2C)C(C)=CC(=O)O[C@]13O`, the red/green cell ratio (normalised) is 0.85 (inactive). In addition, the normalised cell number under setting [1] is 1.16. Further, under setting [2], the normalised cell number was 0.99.
`CC(C)CCCC(C)C1CCC2C3=CC[C@H]4C[C@@H](O)CC[C@]4(C)C3CC[C@@]21C` (stereo not given in full): the red/green cell ratio (normalised) was 0.98 (inactive). Under setting [1], the normalised cell number was found to be 1.1. The same compound gave a normalised cell number under setting [2] of 1.08.
On to `COc1cc(C)c(Oc2cc(C)cc(O)c2O)c(O)c1`, for which the red/green cell ratio (normalised) is 0.97 (inactive). The compound also gave a normalised cell number under setting [1] of 1.18. This compound also displayed a normalised cell number under setting [2] of 1.15.
Take `CCC(C)[C@H]1O[C@]2(CC[C@@H]1C)C[C@@H]1C[C@@H](C/C=C(\C)[C@@H](OC3C[C@H](OC)C(O[C@H]4C[C@H](OC)[C@@H](O)[C@H](C)O4)[C@H](C)O3)[C@@H](C)/C=C/C=C3\COC4[C@H](O)C(C)=C[C@@H](C(=O)O1)[C@]34O)O2` (stereo not given in full): the red/green cell ratio (normalised) was 0.84 (inactive). In addition, the normalised cell number under setting [1] worked out at 1.17. The normalised cell number under setting [2] turned out to be 0.97.
Turning to `COc1cc(O)c2c(c1)C(=O)C1=C(C2=O)C(OC)OC1` (stereo not given), the red/green cell ratio (normalised) is 1.02 (inactive). For the same compound, the normalised cell number under setting [1] amounted to 0.9. This compound also yielded a normalised cell number under setting [2] of 0.92.
Take `COc1ccc2oc(-c3ccccc3)c(OC)c(=O)c2c1`: the red/green cell ratio (normalised) is 0.79 (inactive). Besides, under setting [1], the normalised cell number turned out to be 1.37. The normalised cell number under setting [2] was found to be 1.08.
